Experimental data as given in PubChem BioAssay (NCATS).
Records with an inconclusive call do not appear. A number with no mark means an inactive call. Active and inactive are the calls of the source. Calls follow the shape of the dose curve; as a rule, active = well fitted inhibition curve with a large enough effect; inconclusive = small, poorly fitted or top-dose-only effect; inactive = flat fitted curve, though single readings scatter.

Experiment: P-glycoprotein substrates identified in KB-8-5-11 adenocarcinoma cell line, qHTS therapeutic library screen (AID 1346987); also: nearly all actives have a fitted effect of over 65% in size
Settings: KB-8-5-11 (P-gp overexpressing) viability, CellTiter-Glo, 72 h; series mostly up to 44.5 µM; activity change, negative = cytotoxicity: at the top concentration
Outline: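 In this qHTS, P-gp-rich KB-8-5-11 cells received library compounds across a concentration range. Viability was quantified by luminescence after 72 h at 37 degree C.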
% is scaled to controls: 0 for no effect and ±100 for the full control effect; potency is read from the fitted curve at half-maximal effect.

Row | Structure (SMILES) | outcome | Potency | activity change, negative = cytotoxicity
1 | CC1(C)CC[C@]2(C(=O)O[C@@H]3O[C@H](CO)[C@@H](O)[C@H](O)[C@H]3O)CC[C@]3(C)C(=CCC4[C@@]5(C)CC[C@H](O[C@@H]6O[C@H](C(=O)O)[C@@H](O)[C@H](O)[C@H]6O)C(C)(C)C5CC[C@]43C)C2C1 (stereo partly drawn) | inactive [at 9.29 µM] | – | –
2 | C=C(C)C1CCC2(C(=O)O)CCC3(C(=O)O)C(CCC4C5(C)CCC(O)C(C)(C(=O)O)C5CCC43C)C12 (stereo not drawn) | inactive [at 17.3 µM] | – | –
3 | CC(C)C(NC(=O)c1ccc2ccccc2n1)C(=O)NC(CC(=O)O)C(=O)COc1c(F)cccc1F (stereo not drawn) | inactive | – | –
4 | NC[C@@](O)(c1ccc(Cl)cc1)c1ccc(-c2cn[nH]c2)cc1 | – | 9.2 µM (active) | –
5 | Cn1c(=O)n(-c2ccc(C(C)(C)C#N)cc2)c2c3cc(C#Cc4cccnc4)ccc3ncc21 | – | 0.0893 µM (active) | –
6 | COc1ccc(CC2C(=O)NC(C)C(=O)N(C)C3Cc4ccc(cc4)Oc4cc(ccc4OC4OC(CO)C(O)C(O)C4O)CC(C(=O)NC(C)C(=O)NC(C)C(=O)N2C)N(C)C3=O)cc1 (stereo not drawn) | – | – | -5.43% [at 9.29 µM]
7 | C[C@@H]1CCC2C(C)(C)[C@H](O)CC[C@]2(C)[C@@]12Cc1c(O)cc3c(c1O2)CNC3=O (stereo partly drawn) | – | – | 9.38%
8 | CO[C@H]1/C=C\O[C@@]2(C)Oc3c(C)c(O)c4c(O)c(c5c(nc6cc(C)ccn65)c4c3C2=O)NC(=O)/C(C)=C\C=C/[C@H](C)[C@H](O)[C@@H](C)[C@@H](O)[C@@H](C)[C@H](OC(C)=O)[C@@H]1C | inactive | – | –
9 | C[C@]12C=C[C@@]3(CCC4[C@](C)(CO)CCC[C@@]4(C)C3CC1)C2 (stereo partly drawn) | – | – | 6.2%
10 | CCOc1ccc2nc(SCCN3CCOCC3)[nH]c2c1 | – | – | -4.75%
11 | O=S(=O)(Nc1ccccn1)c1ccc(N=Cc2c(O)[nH]c3ccc4ncsc4c23)cc1 | inactive [at 9.29 µM] | – | –
12 | COc1cc(C)c(C(=O)O[C@H]2[C@@H](OC(C)=O)[C@H](n3ccc(=O)[nH]c3=O)O[C@@H]2CO)c(OC)c1 | inactive [at 17.3 µM] | – | –
13 | COC(=O)[C@@H](O)[C@H]1[C@@]2(C)CC3(O)[C@@H](C(=O)[C@H]2O)[C@]24O[C@]25CC(=O)O[C@@H](c2ccoc2)[C@]5(C)CCC4[C@]13C (stereo partly drawn) | inactive [at 17.3 µM] | – | –
14 | CC(C)(C)OC(=O)N1CCC(OCc2nc(-c3ccncc3)no2)CC1 | – | – | -0.687%
15 | COC(=O)C12C(=O)C(C)=C(O)C1(C)C(C)=CC1C3(CO)CCC(O)C(C)(C)C3CCC12C (stereo not drawn) | – | – | -4.88% [at 17.3 µM]
16 | Cc1nc2sc(C(=O)NCc3ccncc3)c(N)c2c(C)c1Cl | – | – | -28.6%
17 | COC(=O)c1ccc(OC(CO)C(O)c2ccc(O)c(OC)c2)c(OC)c1 (stereo not drawn) | – | – | -9.24%
18 | CC12CCC(OC3OC(CO)C(O)C(OC4OC(CO)C(O)C(O)C4O)C3O)CC1CCC1C2CCC2(C)/C(=C3/COC(=O)C3)CCC12O (stereo not drawn) | – | – | 4.78% [at 17.3 µM]
19 | COc1c(Nc2ncc(Cl)c(N[C@H]3[C@@H](C(N)=O)[C@@H]4C=C[C@H]3C4)n2)ccc2c1CC[C@@H](N1CCOCC1)CC2 | – | 8.2 µM (active) | –

Row | Structure (SMILES) | outcome | Potency | activity change, negative = cytotoxicity
20 | CC(=O)N[C@H]1[C@H](O[C@H]2CC[C@@]3(C)C(CC[C@]4(C)C3CC=C3C5CC(C)(C)CC[C@]5(C(=O)O)[C@H](O)C[C@]34C)C2(C)C)O[C@H](CO[C@@H]2OC[C@H](O)[C@H](O)[C@H]2O[C@@H]2OC[C@@H](O)[C@H](O)[C@H]2O)[C@@H](O)[C@@H]1O (stereo partly drawn) | – | – | 5.39% [at 9.29 µM]
21 | CCOC(=O)CCN(C(=O)c1ccc2c(c1)nc(CNc1ccc(C(=N)N)cc1)n2C)c1ccccn1 | – | – | -12.1%
22 | CC(=O)OC1C(=O)C2(C)C(O)CC3OCC3(OC(C)=O)C2C(OC(=O)c2ccccc2)C2(O)CC(OC(=O)C(O)C(NC(=O)c3ccccc3)c3ccccc3)C(C)=C1C2(C)C (stereo not drawn) | – | 1.3 µM (active) | –
23 | C[C@@H]1O[C@@H](OC[C@H]2O[C@@H](OC(CCCCc3ccc(O)cc3)CCc3ccc(O)cc3)[C@H](O)[C@@H](O)[C@@H]2O)[C@H](O)[C@H](O)[C@H]1O (stereo partly drawn) | inactive [at 17.3 µM] | – | –
24 | O=C(Nc1ccc(S(=O)(=O)Nc2ccccc2Cl)c(Cl)c1)c1ccccn1 | – | – | -16.4%
25 | CCO[C@@H]1OC(=O)C[C@@H]1NC(=O)[C@@H]1CCCN1C(=O)[C@@H](NC(=O)c1ccc(N)c(Cl)c1)C(C)(C)C | – | – | 6.1%
26 | C=C(CO[C@@H]1O[C@H](CO[C@@H]2OC[C@](O)(CO)[C@H]2O)[C@@H](O)[C@H](O)[C@H]1O)C1Cc2cc(C(C)=O)ccc2O1 (stereo partly drawn) | – | – | 8.42% [at 17.3 µM]
27 | C[C@@H]1C(=O)O[C@H](C)[C@H]1CC(=O)[C@](C)(O)[C@H]1CC[C@@]2(O)C3=CC(=O)[C@@H]4C[C@@H](O)[C@@H](O)C[C@]4(C)C3CC[C@]12C (stereo partly drawn) | – | – | -1.59% [at 17.3 µM]
28 | CC1(O)CC(O)C2(O)C=COC(O[C@@H]3O[C@H](CO)[C@@H](O)[C@H](O)[C@H]3O)C12 (stereo partly drawn) | – | – | 5.69%
29 | OC[C@H]1O[C@@H](OCCc2ccc(O)cc2)[C@H](O[C@@H]2OC[C@](O)(CO)[C@H]2O)[C@@H](O)[C@@H]1O | inactive [at 17.3 µM] | – | –
30 | Cc1cccc2c1NC(=O)C2(c1ccc(O)cc1)c1ccc(O)cc1 | – | – | -21.4%
31 | Cc1ccc(NC(=O)c2ccc(CN3CC[C@H](N(C)C)C3)c(C(F)(F)F)c2)cc1Nc1nccc(-c2cncnc2)n1 | – | – | -10.1% [at 17.3 µM]
32 | C[C@@H]1C(=O)O[C@H]2[C@@H](O)C34[C@H]5C[C@@H](C(C)(C)C)C36[C@@H](OC(=O)[C@@H]6O)O[C@@]4(C(=O)O5)[C@@]12O (stereo partly drawn) | – | – | -8.69%
33 | CC(C)c1cc2c(c(O)c1O)[C@@]13CCCC(C)(C)[C@@H]1[C@H](OC3=O)C2=O | – | – | -14.1%
34 | C=C1CCC2C(C)(C(=O)O)CCCC2(C)C1CCC(C)CC(=O)O (stereo not drawn) | – | – | -3.83%
35 | C=C(C(=O)O)[C@@H]1CC[C@@]2(C)CC[C@H](O)[C@@]2(C(C)=O)C1 | inactive | – | –
36 | Cc1c(F)cc(C(=O)NC2CC2)cc1-c1c(F)cn2c(C(C)(C)C)nnc2c1F | – | – | -12.4%
37 | Cc1cc(C(=O)N2CCCCc3ccccc32)ccc1CNC(=O)N1CCC[C@H]1C(=O)N(C)C | inactive | – | –
38 | COC(=O)C1=CO[C@@H](O[C@@H]2O[C@H](CO)[C@@H](O)[C@H](O)[C@H]2O)[C@@H]2C(COC(C)=O)=C[C@H](O)[C@H]12 | inactive [at 17.3 µM] | – | –
